The record followed here is PubChem BioAssay (Tox21).

Each structure is given as a SMILES string. A number with no mark means an inactive call. Records with an inconclusive call do not appear. Activity calls are given as the source filed them. Unless noted, calls follow the shape of the dose curve; as a rule, active = well fitted curve in the direction sought with a large enough effect in the repeat runs; inconclusive = weak or mixed curves; inactive = flat fitted curve, though single readings scatter.

Assay [1] is described as follows: qHTS assay to test for compound auto fluorescence at 535 nm (green) in HEK293 cells (AID 720680). Particulars: green autofluorescence 485/535 nm; series mostly up to 91.3 µM.
Assay [2] is described as follows: qHTS assay to test for compound auto fluorescence at 535 nm (green) in HEK293 cell free culture (AID 720682). The following applies: cell-free medium, green autofluorescence 485/535 nm, stronger effect = higher value; series mostly up to 91.3 µM. The method in brief:
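DMEM + 10% FBS, cell-free; cpd or DMSO pinned in; Ex485/Em535 read; output as fluorescein-equivalent signal.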

Assay [3] in a line: qHTS assay to test for compound auto fluorescence at 590 nm (red) in HepG2 cell free culture (AID 720684). The following applies: cell-free medium autofluorescence, red 540/590 nm; series mostly up to 91.3 µM. The method in brief:
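Cell-free; medium MEM + 10% FBS; compound or DMSO added by pintool; read Ex 540/Em 590 nm; Rose Bengal sodium as red reference fluorophore.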

Assay [4] in a line: qHTS assay to test for compound auto fluorescence at 460 nm (blue) in HepG2 cell free culture (AID 720685). The following applies: Cell-free culture medium, blue autofluorescence 405/460 nm; series mostly up to 91.3 µM. The method in brief: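 Cell-free plates of MEM plus 10% FBS received 23 nL compound or DMSO vehicle; blue-channel (405/460 nm) intensity scored against triamterene as reference fluorophore.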

Assay [5] in a line: qHTS assay to test for compound auto fluorescence at 535 nm (green) in HepG2 cell free culture (AID 720686). The following applies: Cell-free medium, green autofluorescence 485/535 nm; series mostly up to 91.3 µM.
Assay [6] is described as follows: qHTS assay to test for compound auto fluorescence at 460 nm (blue) in HepG2 cells (AID 720687). Particulars: autofluorescence 405/460 nm, 1 h; series mostly up to 91.3 µM. The method in brief:
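Blue-channel autofluorescence (Ex/Em 405/460 nm, triamterene-equivalent) was measured after 1 hr compound exposure at 37 C, 5% CO2. Cells were HepG2, plated overnight at 37 C in MEM plus 10% FBS.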

The target of assay [7] is Glucocorticoid receptor (Homo sapiens) (UniProt P04150). Kind of assay: qHTS assay to identify small molecule agonists of the glucocorticoid receptor (GR) signaling pathway (AID 720691; active = well fitted activation curve with a large enough effect in the signal ratio in the repeat runs, not every such curve was filed as active; the % refers to the signal ratio; also: potency is read from the fitted curve at half-maximal effect). Particulars: GR-bla HeLa, beta-lactamase reporter ratio, 18 h; series mostly up to 62.4 µM. The method in brief: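 Measures GR pathway activation through a GRE-beta-lactamase reporter stably integrated in HeLa cells, with 18 h compound treatment at 37 C and fluorescence detection using a FRET substrate.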
Sequence of Glucocorticoid receptor (Homo sapiens) (P04150 whole entry, looked up): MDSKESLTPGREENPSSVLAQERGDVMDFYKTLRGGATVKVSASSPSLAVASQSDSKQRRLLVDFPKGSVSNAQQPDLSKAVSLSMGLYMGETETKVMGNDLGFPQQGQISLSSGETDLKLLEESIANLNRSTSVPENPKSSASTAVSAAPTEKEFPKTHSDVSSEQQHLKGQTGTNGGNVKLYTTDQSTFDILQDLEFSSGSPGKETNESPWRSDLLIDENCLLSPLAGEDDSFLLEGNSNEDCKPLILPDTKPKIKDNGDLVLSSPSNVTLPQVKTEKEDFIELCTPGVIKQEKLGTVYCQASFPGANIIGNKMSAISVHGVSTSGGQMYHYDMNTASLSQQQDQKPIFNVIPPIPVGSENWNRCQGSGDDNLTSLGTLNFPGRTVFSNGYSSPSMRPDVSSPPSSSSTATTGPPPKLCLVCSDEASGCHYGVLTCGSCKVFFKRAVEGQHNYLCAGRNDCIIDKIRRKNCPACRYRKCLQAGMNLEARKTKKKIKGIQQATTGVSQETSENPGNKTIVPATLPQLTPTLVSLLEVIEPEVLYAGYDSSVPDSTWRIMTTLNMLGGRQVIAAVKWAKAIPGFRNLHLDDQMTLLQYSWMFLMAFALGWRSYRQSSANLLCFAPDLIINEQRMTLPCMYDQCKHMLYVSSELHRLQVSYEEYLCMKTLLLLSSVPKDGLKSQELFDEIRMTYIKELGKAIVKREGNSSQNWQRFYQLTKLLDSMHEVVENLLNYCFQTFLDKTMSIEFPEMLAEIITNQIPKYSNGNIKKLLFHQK

Assay [8] is described as follows: qHTS assay to test for compound auto fluorescence at 590 nm (red) in HEK293 cell free culture (AID 720683). Particulars: cell-free medium autofluorescence, Ex540/Em590 red; series mostly up to 91.3 µM. The method in brief:
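Red-channel autofluorescence of compounds in culture medium (DMEM, 10% FBS), no cells, measured at 540/590 nm. Rose Bengal sodium is the reference fluorophore for equivalence.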

In assay [9] the target is Glucocorticoid receptor (Homo sapiens) (UniProt P04150). Briefly: qHTS assay to identify small molecule antagonists of the glucocorticoid receptor (GR) signaling pathway (AID 720692; active = well fitted inhibition curve with a large enough effect in the signal ratio in the repeat runs, not every such curve was filed as active; the % refers to the signal ratio). Particulars: GR-bla HeLa, beta-lactamase FRET ratio, dexamethasone-stimulated, 18 h; series mostly up to 58.5 µM. The method in brief: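 Tox21 10K library screened in concentration-response for blockade of dexamethasone (5 nM final)-induced GRE-bla reporter activity in HeLa cells; 18 h treatment, fluorescence read.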
% is scaled to controls: 0 for no effect and ±100 for the full control effect.

In the case of `CC(C)c1ccc(O)cc1`, the result in assay [1], in [2], in assay [3], in [4], in assay [5] and in assay [6] was inactive. Besides, the Potency entry in [7] was “inactive”.

For `N[C@@H]1C[C@H]1c1ccccc1`, the outcome in [1], in [2], in assay [8], in assay [3], in assay [4] and in assay [5] was inactive. Also, the call in assay [6] was inactive.

Regarding `CC(=NC#N)N(C)Cc1ccc(Cl)nc1`, the molecule was classed as inactive in [1], in assay [2], in assay [8], in [3], in assay [5] and in assay [6].

For `O=C1CCCCC1Cl` (centres undefined), the molecule was classed as inactive in assay [1], in assay [2], in [8], in assay [3] and in [4]. Further, the Potency entry in [7] was “inactive”.

For the molecule `CCCC[N+](=O)[O-]`, the result in assay [1], in assay [2], in assay [8], in assay [3], in assay [4] and in assay [5] was inactive. The molecule was classed as inactive in [6]. For the same molecule, the Potency result in assay [7] was “inactive”.

`c1cncc([C@@H]2CCCCN2)c1`: the outcome in assay [1], in [2], in assay [8], in assay [3], in assay [5] and in [6] was inactive. In addition, the Potency entry in assay [7] and in assay [9] was “inactive” throughout.

For the molecule `CC1NCCOC1c1ccccc1` (centres undefined), the outcome in assay [1], in assay [2], in assay [8], in assay [3], in [4] and in [6] was inactive.

Turning to `C(COCC1CO1)OCC1CO1` (centres undefined), the molecule was called inactive in assay [1], in assay [2], in [8], in assay [3], in assay [4] and in assay [5]. For the same molecule, in assay [6], the molecule was classed as inactive. Besides, the Potency result in [7] and in [9] was “inactive” throughout.

Turning to `COc1ccccc1OC`, the molecule was classed as inactive in assay [1], in assay [2], in [8], in assay [4], in assay [5] and in [6]. Moreover, the Potency entry in assay [7] and in [9] was “inactive” throughout.

Regarding `ClCC1CO1` (centres undefined), the molecule was called inactive in assay [1], in [2], in assay [8], in [5] and in assay [6]. For the same molecule, the Potency result in assay [7] and in assay [9] was “inactive” throughout.

With `CCOC(=O)COc1ccc(Cl)cc1Cl`, the result in assay [1], in [2], in assay [8], in assay [3] and in [5] was inactive. Moreover, the Potency entry in assay [7] was “inactive”.

Regarding `CCSC(=O)Cl`, the molecule was called inactive in assay [1], in assay [2], in assay [8] and in [6]. Also, the Potency result in assay [7] and in [9] was “inactive” throughout.

In the case of `CCOC(=O)CCl`, the result in assay [1], in assay [2], in assay [3], in [4], in [5] and in assay [6] was inactive. Also, the Potency result in [7] and in assay [9] was “inactive” each time.

Consider `CN(CCO)CCO`, for which the call in assay [1], in [2], in assay [8], in [3], in assay [4] and in assay [5] was inactive. For the same molecule, in assay [6], the result was inactive. In addition, in assay [7], the Potency entry is “inactive”.

Consider `O=C(Cl)CCl`, for which the result in assay [1], in [2], in [3], in assay [4], in assay [5] and in [6] was inactive.

As for `ClCCCCl`, the molecule was called inactive in assay [1], in assay [2], in assay [8], in assay [3], in assay [4] and in assay [5]. Besides, the molecule was called inactive in assay [6]. Further, in [7], the Potency entry is “inactive”.

As to `NC(=O)OCCCc1ccccc1`, the outcome in assay [1], in assay [2], in assay [8], in assay [3], in assay [5] and in assay [6] was inactive. The Potency result in assay [7] and in assay [9] was “inactive” throughout.

As to `CCC(C)(C#N)N=NC(C)(C#N)CC` (centres undefined), the outcome in assay [1], in assay [2], in assay [8], in [3], in assay [4] and in assay [5] was inactive. Further, the result in assay [6] was inactive.

Regarding `CCCCCCCC(=O)Cl`, the molecule was classed as inactive in assay [1], in assay [2], in assay [8], in [3], in assay [4] and in [6]. The Potency result in assay [7] and in assay [9] was “inactive” each time.

As for `ClCCCCCCCl`, the molecule was called inactive in assay [1], in assay [2], in assay [8], in [3], in assay [4] and in assay [6]. In addition, the Potency entry in [7] and in assay [9] was “inactive” each time.

Turning to `N#CN=C1SCCN1Cc1ccc(Cl)nc1`, the call in assay [1], in assay [2], in assay [4], in assay [5] and in assay [6] was inactive. The Potency result in assay [7] and in assay [9] was “inactive” throughout.

Turning to `CC(C)(C)C(=O)C(Cl)Cl`, the result in [1], in [2], in assay [8], in [5] and in assay [6] was inactive.

In the case of `CCN(CCO)CCn1c(Cc2ccccc2)nc2c1c(=O)n(C)c(=O)n2C`, the molecule was classed as inactive in [1], in assay [2], in [8], in [3], in assay [4] and in assay [5]. Also, the molecule was classed as inactive in assay [6]. Further, the Potency result in assay [7] and in assay [9] was “inactive” each time.

Take `NCC1(CC(=O)O)CCCCC1`: in [1], the fluorescence, % of fluorescein was 0.112% [at 18.6 µM]. Further, the activity change in [2] is 0.0242% [at 18.6 µM]. The fluorescence, % of fluorescent control in [8] was 0.0512% [at 18.6 µM]; in [4], 0.0583% [at 18.6 µM]. The fluorescence, % of Rose Bengal in [3] is 0.0064% [at 18.6 µM]. Moreover, in assay [5], the fluorescence, % of fluorescein control is -0.0096% [at 18.6 µM]. Besides, the Potency result in assay [7] and in assay [9] was “inactive” throughout.

On to `C[N+]1(C)CCCCC1`, for which the molecule was classed as inactive in assay [1], in assay [2], in assay [8], in assay [3], in [5] and in [6].

For `CC(C)(C)c1cc(O)ccc1O`, the call in [1], in assay [2], in assay [8], in [3] and in assay [4] was inactive. In addition, the Potency result in assay [7] and in assay [9] was “inactive” in each case.

Turning to `Cn1c(CCCC(=O)O)nc2cc(N(CCCl)CCCl)ccc21`, the outcome in assay [1], in assay [2], in assay [5] and in assay [6] was inactive. For the same molecule, the Potency result in assay [7] and in [9] was “inactive” each time.

In the case of `O=C(O)CBr`, the call in assay [1], in [2], in assay [8], in [3], in [4] and in assay [5] was inactive. The molecule was called inactive in assay [6].

`O=C(Cl)C(Cl)Cl`: the result in [1], in assay [2], in assay [8], in [3], in [4] and in [5] was inactive. Moreover, in assay [7], the Potency result was “inactive”.

In the case of `Cc1ccc(-c2nc3ccc(C)cn3c2CC(=O)N(C)C)cc1`, the call in assay [1], in assay [2], in assay [8], in assay [3] and in assay [6] was inactive. Further, in assay [7], the Potency is 23.9 µM (active).

With `CCOC1Oc2ccc(OS(C)(=O)=O)cc2C1(C)C` (centres undefined), the outcome in assay [1], in assay [2], in [5] and in assay [6] was inactive.

Regarding `CCCN1CCC[C@@H]2Cc3[nH]ncc3C[C@H]21`, the outcome in assay [1], in assay [2], in [8], in assay [3], in [4] and in assay [5] was inactive. Also, in [6], the result was inactive. Also, the Potency entry in assay [7] and in assay [9] was “inactive” throughout.

On to `CN(C)C(=O)Oc1cc(OC(=O)N(C)C)cc(C(O)CNC(C)(C)C)c1` (centres undefined), for which the fluorescence, % of fluorescein in assay [1] was 0.102% [at 18.6 µM]. Also, in assay [2], the activity change was -0.0374% [at 18.6 µM]. Moreover, the fluorescence, % of fluorescent control was -0.0016% [at 18.6 µM] in assay [8], 0.0484% [at 18.6 µM] in assay [4] and 0.0969% [at 18.6 µM] in [6]. Further, the fluorescence, % of Rose Bengal in [3] is -0.0966% [at 18.6 µM]. For the same molecule, the Potency result in assay [7] and in assay [9] was “inactive” throughout.

With `O=[N+]([O-])c1cccc(CCl)c1`, the molecule was classed as inactive in assay [1], in assay [2], in assay [8], in assay [3], in assay [4] and in assay [6]. The Potency entry in assay [7] and in [9] was “inactive” throughout.

On to `CN(C)C1CCCCC1`, for which the molecule was classed as inactive in [1], in assay [2], in [8], in assay [3], in [4] and in assay [5]. Moreover, the call in [6] was inactive. The Potency result in assay [7] and in assay [9] was “inactive” each time.

`CCC(C(N)=O)N1CCCC1=O` (centres undefined): the call in assay [1], in [2], in [8], in assay [5] and in [6] was inactive.

Consider `NC(=O)CS(=O)C(c1ccccc1)c1ccccc1` (centres undefined), for which the call in [1], in assay [2], in assay [3] and in assay [4] was inactive. For the same molecule, the Potency entry in assay [7] and in [9] was “inactive” throughout.

Turning to `C/C=C/CC#N`, the call in assay [1], in assay [2], in assay [8], in [3], in [4] and in assay [5] was inactive. The molecule was called inactive in [6].

Regarding `C=C(Cl)CSC(=S)N(CC)CC`, the call in assay [1], in assay [2], in [8], in assay [4] and in [5] was inactive.
